TDP1 cell noCPT: qHTS for Inhibitors of human tyrosyl-DNA phosphodiesterase 1 (TDP1): qHTS in cells in absence of CPT; DT40 Tdp1-/- hTDP1 cells, no CPT, ATP luminescence, 48 h; Potency, µM (titrated, usually from 46.2 µM), for inactives: top-dose activity change, negative = growth inhibition, most hits filed as inhibitors; hit rate 15% among 420,000; further: potency means the concentration at half of the fitted maximal effect; nearly all actives have a fitted effect of over 55% in size
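Luminescent ATP content (CellTiter-Glo) served as the growth readout. Knockout chicken DT40 cells expressing human TDP1 were exposed to compounds without camptothecin for a minimum 48 hr at 37 °C.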
HT1080NT lethal: kills 2HG-producing HT-1080-NT fibrosarcoma cells; HT-1080-NT fibrosarcoma viability, CellTiter-Glo ATP luminescence, 48 h; Potency, µM (doses to about 46.1 µM), without a hit: at the top dose activity, negative = less viability, usual class: cytotoxic; hit rate 1.6% among 360,000; AID 686970;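 further: NT is the 2HG producing partner of a matched IDH1 knockdown line; potency means the concentration at half of the fitted maximal effect; 0% = DMSO-treated cells and -100% = media-only wells without cells; nearly all actives have a fitted effect of over 55% in size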
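HT-1080-NT fibrosarcoma cells (2HG-overproducing), 750 cells/well in RPMI with 5% FBS, dosed after 2 h and incubated 48 h at 37C. CellTiter-Glo luminescence normalized to DMSO and no-cell wells; concentration-response curves fitted and classed.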
IL1B secr inh: inflammasome signaling inhibition, IL-1 beta readout; hit rate 4.7% among 360,000; AID 743279; THP-1 LPS/ATP IL-1B secretion, AlphaLISA, 16 h; stronger effect = lower value; activity change, % at 57.5 µM; in the data active means activity change below about -50%; inconclusive means mostly about -30% to -49%
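THP-1 cells pretreated 1 hr with compounds (up to 57.5 uM final), then stimulated with LPS (250 ng/mL final) plus ATP (1.25 mM final); secreted IL-1B measured by AlphaLISA after 16 hr, decreased signal indicating inhibition.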
DT40 TDP1 CPT: growth inhibition of DT40 Tdp1-/-;hTDP1 cells with camptothecin (screen for TDP1 inhibitors) | chicken DT40 Tdp1-/-;hTDP1 cells + 20 nM CPT, ATP luminescence, 48 h | Potency, µM (highest dose often 46.2 µM), for the others: top-dose activity change, negative = growth inhibition, actives largely listed as inhibitors | hit rate 12% among 420,000 | AID 686979; further: potency means the concentration at half of the fitted maximal effect; nearly all actives have a fitted effect of over 55% in size
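Cell growth measured by CellTiter-Glo luminescence after a minimum 48 h, 37 C compound exposure with 20 nM CPT in Tdp1-knockout DT40 cells stably expressing hTDP1, seeded 400/well; qHTS titration format.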
HT1080 IDH1KD tx: HT-1080 IDH1 knockdown cell toxicity (counter line); HT-1080 IDH1 knockdown viability, ATP luminescence, 48 h; Potency, µM (doses to about 46.1 µM), for the others: at the top dose activity, negative = toxicity, actives largely listed as cytotoxic; hit rate 2% among 360,000;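 further: potency means the concentration at half of the fitted maximal effect; 0% = DMSO wells and -100% = cell-free medium wells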
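Using the IDH1-knockdown HT-1080 line run in the same batch and compound series as the NT line, viability after 48 h at 37 °C was determined by CellTiter-Glo luminescence and expressed as % activity.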
* marks the source's active call; other numbers are inactive results; [ ] = another dose, or the depositor's remark. An excerpt weighted towards active compounds, which were near 19% of everything screened. Unless noted, the call rests on the fitted dose curve; in most records, active means well fitted curve in the direction sought with a large enough effect; inconclusive means small, poorly fitted or top-dose-only effect, or another doubt; inactive means no such curve, though single readings can be large; an effect the other way counts as inactive or inconclusive. Unless noted, on the % scale 0 is the no-effect control and ±100 the full control effect.

For CCN(CC(=O)Nc1ccccc1OC)CC(=O)Nc1ccccc1-c1ccccc1 the results were TDP1 cell noCPT 9.2µM*, HT1080NT lethal 14.6µM*, IL1B secr inh 26.7, DT40 TDP1 CPT 7.31µM* and HT1080 IDH1KD tx 7.31µM*.
COc1cccc(Cn2c(=O)c(-c3ccccc3)nc3cncnc32)c1 was read as TDP1 cell noCPT -25.6% and DT40 TDP1 CPT inconclusive.
CN(Cc1ccco1)c1ncnc2ccc(-c3ccccc3C(F)(F)F)cc12 was read as TDP1 cell noCPT 23.1µM* and DT40 TDP1 CPT inconclusive.
For O=C(Nc1ccc(Cl)cc1)Nc1nnc(CSCc2ccccc2)s1 the results were TDP1 cell noCPT 18.4µM*, HT1080NT lethal 1.1%, IL1B secr inh -3.3, DT40 TDP1 CPT 16.4µM* and HT1080 IDH1KD tx 3.7%.
`O=C(N1CCCCC1)N1CCN(c2ccc(Cl)cc2)CC1` gave TDP1 cell noCPT inconclusive, HT1080NT lethal -5.7%, IL1B secr inh inconclusive, DT40 TDP1 CPT -26.7% and HT1080 IDH1KD tx -14.8%.
For CCOC(=O)c1scc(-c2ccc(C)cc2)c1S(=O)(=O)Nc1cc(Cl)ccc1OC the results were TDP1 cell noCPT 3.26µM* and DT40 TDP1 CPT 5.8µM*.
N#Cc1cccc(NC(=O)c2cc(C3CCCCN3C(=O)c3ccccn3)on2)c1 (stereo not drawn) was read as TDP1 cell noCPT inconclusive, HT1080NT lethal inconclusive, IL1B secr inh 26.5, DT40 TDP1 CPT 23.1µM* and HT1080 IDH1KD tx 0.8%.
For S=C(NCCc1ccccc1)NCCN1CCOCC1 the results were TDP1 cell noCPT 9.0%, HT1080NT lethal 7.6%, IL1B secr inh 19.9, DT40 TDP1 CPT -18.2% and HT1080 IDH1KD tx 3.5%.
Screening CCCCn1cc(S(=O)(=O)c2ccc(OC)cc2)c(=O)c2cc(F)c(F)cc21 returned TDP1 cell noCPT inconclusive and DT40 TDP1 CPT 18.4µM*.
`COc1cc(OC)c(OC)cc1/C=C1\Oc2cc(OCC(=O)N3Cc4ccccc4C[C@H]3C(=O)O)ccc2C1=O` gave TDP1 cell noCPT -9.7%, HT1080NT lethal 14.3%, IL1B secr inh -1.7, DT40 TDP1 CPT 0.8% and HT1080 IDH1KD tx 1.6%.
O=C(COc1ccc(F)cc1)N1c2ccccc2CCc2ccccc21 was read as TDP1 cell noCPT 18.4µM*, HT1080NT lethal -0.7%, IL1B secr inh -18.7, DT40 TDP1 CPT inconclusive and HT1080 IDH1KD tx 0.6%.
For CN(c1ncc(C(F)(F)F)cc1Cl)N1C(=O)c2cccc([N+](=O)[O-])c2C1=O the results were TDP1 cell noCPT 2.2%, HT1080NT lethal 13.3%, IL1B secr inh -4.0, DT40 TDP1 CPT -5.8% and HT1080 IDH1KD tx 5.7%.
COc1ccc(/C=C(\C#N)c2nc3ccc(C)cc3[nH]2)cc1Oc1ccc(C(F)(F)F)cc1[N+](=O)[O-] was read as TDP1 cell noCPT 16.4µM*, HT1080NT lethal 6.1%, IL1B secr inh 51.4, DT40 TDP1 CPT inconclusive and HT1080 IDH1KD tx 2.8%.
For COc1ccc(/C(=N/Nc2ncnc3ccccc23)C(=O)O)cc1 the results were TDP1 cell noCPT inconclusive, HT1080NT lethal 23.1µM*, IL1B secr inh 45.4, DT40 TDP1 CPT 20.6µM* and HT1080 IDH1KD tx 23.1µM*.
Screening COC(=O)C(NC(C)=O)(Nc1ccc(C)cn1)C(F)(F)F (stereo not drawn) returned TDP1 cell noCPT -7.6%, HT1080NT lethal 9.4%, IL1B secr inh 21.9, DT40 TDP1 CPT 17.5% and HT1080 IDH1KD tx 23.5%.
`COc1ccc(NC(=O)CCNC(=O)c2ccco2)cc1Cl` gave TDP1 cell noCPT -2.9%, HT1080NT lethal -5.1%, IL1B secr inh -7.2, DT40 TDP1 CPT 2.1% and HT1080 IDH1KD tx -6.6%.
Cc1ccc(S(=O)(=O)NCC(c2ccc(N(C)C)cc2)N2CCc3ccccc32)cc1C (stereo not drawn) was read as TDP1 cell noCPT 23.1µM* and DT40 TDP1 CPT inconclusive.
For O=C(c1cc(C(F)(F)F)cc(C(F)(F)F)c1)N1CCC2(CCCN(c3ccccc3)C2)CC1 the results were TDP1 cell noCPT -15.1% and DT40 TDP1 CPT 3.9%.
Screening Cc1cc(C)cc(NC(=O)Nc2nnc(N(C)C3CCCCC3)s2)c1 returned TDP1 cell noCPT inconclusive and DT40 TDP1 CPT 14.6µM*.
Screening Cc1cc([N+](=O)[O-])nn1CCCC(=O)Nc1c(C)n(C)n(-c2ccccc2)c1=O returned TDP1 cell noCPT -7.1%, HT1080NT lethal 3.0%, IL1B secr inh 27.0, DT40 TDP1 CPT -18.2% and HT1080 IDH1KD tx 11.0%.
`O=C(CCl)Nc1cc(S(=O)(=O)N2CCCCCC2)ccc1Cl` gave TDP1 cell noCPT 2.59µM*, HT1080NT lethal 23.1µM*, IL1B secr inh -101.4*, DT40 TDP1 CPT 3.66µM* and HT1080 IDH1KD tx inconclusive.
COc1cc(OC)cc(C(=O)N[C@H](C(=O)OCC(=O)c2ccc(C)c([N+](=O)[O-])c2)C(C)C)c1 was read as TDP1 cell noCPT -24.0%, HT1080NT lethal 9.3%, IL1B secr inh 14.7, DT40 TDP1 CPT -23.6% and HT1080 IDH1KD tx 8.9%.
Screening CCN(C[C@H]1N[C@@](C)(C(=O)OC)[C@H]2C(=O)N(C)C(=O)[C@@H]12)C(=O)Nc1ccccc1 returned TDP1 cell noCPT -5.1%, HT1080NT lethal 9.6%, IL1B secr inh 20.9, DT40 TDP1 CPT -12.2% and HT1080 IDH1KD tx 11.1%.
CCC(=O)N1CCCc2cc(S(=O)(=O)N3CCN(c4ncccn4)CC3)ccc21 was read as TDP1 cell noCPT inconclusive, HT1080NT lethal -2.7%, IL1B secr inh -1.2, DT40 TDP1 CPT 14.6µM* and HT1080 IDH1KD tx -0.7%.
Cc1cn([C@H]2C[C@H](F)[C@@H](CO)O2)c(=O)[nH]c1=O was read as TDP1 cell noCPT 16.8µM* and DT40 TDP1 CPT 6.68µM*.
Cc1cccc(C(=O)O[C@H]2[C@H](Cc3ccccc3)NS(=O)(=O)[C@H]3CC4C=C[C@]23O4)c1 was read as TDP1 cell noCPT inconclusive, HT1080NT lethal -0.3%, IL1B secr inh -23.6, DT40 TDP1 CPT inconclusive and HT1080 IDH1KD tx -5.1%.
O=c1oc2cc(O)ccc2cc1-c1ccc2c(c1)OCCO2 was read as TDP1 cell noCPT -1.9%[9.04 µM] and DT40 TDP1 CPT 12.9%[9.04 µM].
For CCc1ccc2[nH]c(=O)c(CN(Cc3ccco3)C(=S)NCC3CCCO3)cc2c1 (stereo not drawn) the results were TDP1 cell noCPT inconclusive, HT1080NT lethal -9.5%, IL1B secr inh -115.4*, DT40 TDP1 CPT inconclusive and HT1080 IDH1KD tx -9.2%.

Compound activity from PubChem.
